DT40 TDP1 CPT: DT40-hTDP1 cell growth loss with CPT | actives 12% (n = 420,000) | Potency, µM (highest dose often 46.2 µM), for inactives: at the top dose activity change, negative = growth inhibition, hits mostly inhibitors | chicken DT40 Tdp1-/-;hTDP1 cells + 20 nM CPT, ATP luminescence, 48 h; further: potency means the concentration at half of the fitted maximal effect; on the % scale 0 is the no-effect control and ±100 the full control effect; nearly all actives have a fitted effect of over 55% in size
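Chicken DT40 Tdp1-/- cells stably complemented with human TDP1 were seeded at 400 cells/well in medium containing 20 nM camptothecin, exposed to pin-transferred compounds, and grown at 37 °C for at least 48 hr. Viability was read as ATP luminescence.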
ClpP mod: qHTS Assay for Activators of ClpP | ATP-dependent Clp protease proteolytic subunit (Bacillus subtilis (strain 168)), P80244 | purified B. subtilis ClpP, FRET peptide cleavage, 20 min | Potency, µM (doses to about 57.5 µM), without a hit: top-dose activity change, negative = active | actives 1.9% (n = 340,000) | AID 651965, 2013; active means well fitted falling curve with a large enough effect; inconclusive means small, poorly fitted or top-dose-only effect; inactive means no such curve, though single readings can be large or run the other way; further: potency means the concentration at half of the fitted maximal effect; the source files actives as falling curves though it sought activators and does not explain the sign; nearly all actives have a fitted effect of over 65% in size
Target sequence (P80244 whole entry, looked up): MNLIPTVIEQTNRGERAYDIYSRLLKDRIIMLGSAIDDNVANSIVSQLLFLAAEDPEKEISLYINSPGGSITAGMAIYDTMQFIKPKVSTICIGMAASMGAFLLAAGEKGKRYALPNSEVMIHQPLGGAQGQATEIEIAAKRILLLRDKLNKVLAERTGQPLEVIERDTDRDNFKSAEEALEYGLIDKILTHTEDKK
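Buffer: 100 mM Tris/HCl pH8, 100 mM KCl, 0.05% low protease BSA, 2.5% glycerol, 0.01% Tween-20. ClpP 10 microg/mL final; 20 min RT; delta FRET normalized to ADEP and DMSO controls.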
DT40 TDP1 no CPT: qHTS for Inhibitors of human tyrosyl-DNA phosphodiesterase 1 (TDP1): qHTS in cells in absence of CPT; DT40 Tdp1-/- hTDP1 cells, no CPT, ATP luminescence, 48 h; Potency, µM (highest dose often 46.2 µM), inactives show at the top dose activity change, negative = growth inhibition, hits mostly inhibitors; actives 15% (n = 420,000); AID 686978, 2013; further: potency means the concentration at half of the fitted maximal effect; on the % scale 0 is the no-effect control and ±100 the full control effect; nearly all actives have a fitted effect of over 55% in size
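Compound effects on proliferation are scored in DT40 Tdp1-/-;hTDP1 cells in the absence of CPT. ATP levels (CellTiter-Glo luminescence) are recorded after a ≥48 hr, 37 °C incubation.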
DRD3 agonist: activates the human D3 dopamine receptor | actives 0.58% (n = 410,000) | AID 652048 | P35462 | D3R DiscoveRx beta-arrestin cells, luminescence, 90 min | max activation, %; in the data active means max activation above about 30%; further: 0% is about no effect
Target sequence (P35462 whole entry, looked up): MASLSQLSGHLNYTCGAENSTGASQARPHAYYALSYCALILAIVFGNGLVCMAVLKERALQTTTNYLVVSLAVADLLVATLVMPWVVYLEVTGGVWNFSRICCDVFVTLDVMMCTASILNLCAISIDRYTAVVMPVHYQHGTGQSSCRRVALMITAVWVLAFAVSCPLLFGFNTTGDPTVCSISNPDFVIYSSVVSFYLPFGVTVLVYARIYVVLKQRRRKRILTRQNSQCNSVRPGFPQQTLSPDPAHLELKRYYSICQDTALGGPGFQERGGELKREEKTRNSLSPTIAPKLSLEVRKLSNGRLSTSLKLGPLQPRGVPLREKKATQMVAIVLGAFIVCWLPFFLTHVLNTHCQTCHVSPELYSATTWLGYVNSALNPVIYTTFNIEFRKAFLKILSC
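Agonist-mode cell screen: cells plated at 1500/well and incubated overnight at 37 °C, then exposed to library compounds for 90 min at 37 °C. Detection reagent was added for 30–60 min at room temperature, and luminescence was read.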
D3 antag: antagonists of human D3 dopamine receptor; P35462; D3R cells, DiscoveRx beta-arrestin luminescence, antagonist mode; hits give low values; max response, negative = inhibition, %; actives 2.5% (n = 360,000); AID 652054; in the data active means max response below about -50%; inconclusive means no clear call, values can overlap the other calls; further: on the % scale 0 is the no-effect control and ±100 the full control effect
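Cells plated overnight at 1500 cells/well, then exposed to library compounds with dopamine controls for 90 minutes at 37 degrees C. DiscoveRx reagent added for 30–60 minutes at room temperature; luminescence read, quantitative HTS format.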
IL1B secr inh: inhibitors of inflammasome signaling (IL-1 beta secretion); THP-1 LPS/ATP IL-1B secretion, AlphaLISA, 16 h; hits give low values; activity change, % at 57.5 µM; actives 4.7% (n = 360,000); AID 743279; in the data active means activity change below about -50%; inconclusive means mostly about -30% to -49%; further: on the % scale 0 is the no-effect control and ±100 the full control effect
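THP-1 cells pretreated 1 hr with compounds (up to 57.5 uM final), then stimulated with LPS (250 ng/mL final) plus ATP (1.25 mM final); secreted IL-1B measured by AlphaLISA after 16 hr, decreased signal indicating inhibition.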
An asterisk follows results filed as active; ? = inconclusive; / = not tested or not shown; ! = not active in a repeat; [ ] = dose if it differs, or a comment. In the library only some 21% were active in any assay of this set; here they are far more common. Unless noted, the call rests on the fitted dose curve; in most records, active means well fitted inhibition curve with a large enough effect; inconclusive means small, poorly fitted or top-dose-only effect; inactive means flat fitted curve, though single readings scatter.

SMILES	DT40 TDP1 CPT	ClpP mod	DT40 TDP1 no CPT	DRD3 agonist	D3 antag	IL1B secr inh
COc1cccc(-c2cc(C(F)(F)F)nc(N3CCC(C)CC3)n2)c1	-2%	25µM*	?	7	18	58
COc1ccccc1CCC(=O)OCC(=O)c1c(N)n(CC(C)C)c(=O)n(C)c1=O	?	-1%	-9%	31*	7	32
Cc1ccc(NC(=O)c2nc(S(C)(=O)=O)ncc2N(Cc2ccccc2)Cc2ccco2)c(C)c1	13µM*	-2%	18µM*	8	/	/
CCOc1ccc(CCNC(=O)Cn2ncc3c(=O)oc4ccc(C)cc4c32)cc1	2%	-1%	-3%	8	/	/
CS(=O)(=O)N(Cc1ccccc1)c1ccc(C(=O)Nc2cccc(Cl)c2)cc1	?	-12%	15µM*	0	/	/
Cc1cc(=O)[nH]c(Nc2cccc(C(F)(F)F)c2)n1	?	1%	23µM*	-9	?	33
Cc1c2cnn(CC(=O)NCC(C)c3ccccc3)c(=O)c2c(C)n1Cc1cccc(Cl)c1 (stereo not drawn)	-3%	-19%	?	-6	/	/
CC(c1ccco1)N(C(=O)c1cc(Cl)cc(Cl)c1)c1ccccn1 (stereo not drawn)	9.2µM*	/	8.2µM*	23	6	-19
CSc1ccccc1NC(=O)Nc1ccc(Cl)cc1	21µM*	0%	-30%	-26	?	?
COc1ccc(NC(=O)Cc2nnc(SCC(=O)NC3CCCC3)n2C)cc1	-11%	/	-5%	-1	0	12
Cc1ccc(NS(=O)(=O)c2ccc3[nH]c4c(c3c2)CCCCCC4)cc1	26µM*	-6%	?	-1	/	/
CCOC(=O)c1ccc(NC(=O)CSC2=NN3CCCC(=O)N=C3S2)cc1	21µM*	-1%	?	0	-1	32
Cc1c(NC(=O)Nc2cccs2)cccc1[N+](=O)[O-]	?	0%	?	-10	-12	0
O=C(Nc1ccncc1)c1cccc(S(=O)(=O)N2CCN(c3ccc(F)cc3)CC2)c1	21µM*	-5%	21µM*	-17	-4	?
c1ccc(-c2cn(-c3ccccc3)c3ncnc(N4CCN(c5ccccc5)CC4)c23)cc1	?	-2%	?	8	/	/
CCOc1ccc(NC(=O)CSC2=Nc3ccccc3C3=NC(CC(=O)NCc4ccccc4OC)C(=O)N23)cc1 (stereo not drawn)	?	1%	?	-21	/	/
Nc1ccccc1C#Cc1ccc([N+](=O)[O-])cc1	-27%	/	?	-12	?	-11
CCC(=O)Nc1cccc(NC(=S)NC(=O)c2cccc(C)c2)c1	?	1%	?	-1	-6	24
COc1cccc(N2CCN(S(=O)(=O)c3ccc(-c4cc(C(F)(F)F)on4)s3)CC2)c1	-11%	1%	-17%	8	/	/
COc1cc(NC(=O)c2ccc(Cl)cc2)c2ncccc2c1	-14%	3%	13%	1	29	45
CCCCOc1cccc(NC(=O)CSc2nnc(C)s2)c1	-14%	-2%	-18%	-12	/	/
CCCCOC(=O)c1[nH]c2c(c1C)C(=O)CC(c1cc(OC)c(OC)c(OC)c1)C2 (stereo not drawn)	6.5µM*	2%	5.2µM*	13	20	4
CCOC(=O)[C@@H]1[C@H]2COc3ccc(Br)cc3[C@@H]2N2C(=O)N(c3ccc(F)cc3)C(=O)[C@]12C	-8%	-4%	?	-10	3	0
CN(C)c1ccc(C=NNC(=O)c2cccc3ccccc23)c(Cl)c1	5.2µM*	37%	4.1µM*	-7	-19	35
Cc1ccc(C)c(N2CCN(c3nc4ccccc4c4nc(-c5cccnc5)nn34)CC2)c1	-16%	1%	-27%	-5	/	/
SMILES	DT40 TDP1 CPT	ClpP mod	DT40 TDP1 no CPT	DRD3 agonist	D3 antag	IL1B secr inh
CCCCOc1[nH]c2nc(-c3ccco3)n(Cc3ccco3)c(=N)c2c1C#N	?	-12%	23µM*	-2	?	-82*
COCCNC(=O)c1cc(OC)c(OC)cc1[N+](=O)[O-]	7%	-2%	1%	-1	3	18
Cc1c(C(=O)NCC2CCCO2)oc2ccc(S(=O)(=O)N3CC(C)CC(C)C3)cc12 (stereo not drawn)	?	1%	?	9	0	30
Cc1cc(Cl)ccc1OCC(=O)NCCOc1nc(N2CCOCC2)nc(N2CCOCC2)n1	?	0%	21µM*	-4	1	14
COCCn1c(=O)cnc2cnc(Oc3cccc(Cl)c3)nc21	-4%	/	-6%	/	/	/
N#Cc1ccc(COc2cccc3cccnc23)cc1	1%	/	?	-2	-7	-14
COc1ccccc1C1=NOC(C(=O)N2CCN(C(=O)c3ccco3)CC2)C1 (stereo not drawn)	-12%	-7%	10%	0	-8	-9
CN1/C(=C\C(=O)COC(=O)CN2C(=O)C3CC=CCC3C2=O)C(C)(C)c2ccccc21 (stereo not drawn)	?	-2%	18µM*	2	10	59
CCC(C)[C@H](NC(=O)N1CCn2c1nc1ccccc12)C(=O)NCCc1ccccc1 (stereo partly drawn)	21µM*	2%	?	0	8	-59*
CC(=O)Nc1cccc(NS(=O)(=O)c2cn(C)c(=O)n(C)c2=O)c1	0%	3%	15%	0	11	15
COC(=O)C1=C(C(=O)OC)[C@]2([C@H]3C/C=C\CN[C@@H](Cc4ccccc4)C(=O)N3Cc3ccccc3)C=C[C@H]1O2	?	0%	10µM*	/	/	/
CC1=C(c2ccc(C)cc2)S(=O)(=O)N(Cc2ccc(C(=O)NCc3cccc(C)c3)cc2)C1=O	?	-14%	?	-26	/	/
Cc1ccc(OCc2nc(-c3ccc(C(=O)N4CCN(c5cccc(C(F)(F)F)c5)CC4)cc3)oc2C)cc1	16µM*	-9%	?	5	/	/
CCn1cc([N+](=O)[O-])c(C(=O)N2CCCC2)n1	11%	0%	-7%	32*	11	9
COc1ccc(NS(=O)(=O)c2cc(NC(=O)c3cccc(OCc4c(C)noc4C)c3)ccc2OC)cc1	?	1%	23µM*	10	7	4
Cc1cc(C)c(NC(=O)CSc2nnc(SCC(=O)Nc3c(C)cc(C)cc3C)n2N)c(C)c1	15µM*	4%	?	2	2	1

Bioassay records from PubChem.
